In ChEMBL document CHEMBL1157539, “Thousands of chemical starting points for antimalarial lead identification” (Nature, 2010) one finds Inhibition data, which are given here for 30 compounds.

What all share (assay type): functional
Assay [1] has as its system Plasmodium falciparum. The assay can be described thus: GSK_TCMDC: Inhibition of Plasmodium falciparum 3D7 in whole red blood cells, using parasite LDH activity as an index of growth. Test compounds present at 2uM.
The subject of assay [2] is Plasmodium falciparum. The assay can be described thus: GSK_TCMDC: Inhibition of Plasmodium falciparum Dd2 in whole red blood cells, using parasite LDH activity as an index of growth. Test compounds present at 2uM.
A further assay deals with HepG2. The assay can be described thus: GSK_TCMDC: Percent inhibition of human HepG2 cell line. Test compounds present at 10uM.

The term Inhibition denotes the share of the control response that was lost under treatment. Take `NC1CCN(Cc2cccc(-c3cccc(-c4nc5ccccc5[nH]4)c3)c2)C1.O=C(O)C(F)(F)F` (stereo not given): the values for the Inhibition in the assay on Plasmodium falciparum [1], in the assay on Plasmodium falciparum [2] and in the assay with HepG2 were 100%, 0% and 14%, respectively.
As for `COc1cc(NC(=O)c2cccs2)c(OC)cc1NC(=O)Nc1cccc(Cl)c1`, the Inhibition with Plasmodium falciparum [1] was found to be 83%; in the assay on Plasmodium falciparum [2], 10%; in the assay with HepG2, 5%.
Taken in the same sequence, the figures for `CCC[C@@H]([C@@H](CC1CCCCC1)C(=O)N[C@@H](CCCCNS(C)(=O)=O)C(=O)Nc1nccs1)N(O)C=O` were 100%, 74% and 0%.
The like results for `N#Cc1cccc(NC(=O)Nc2cccc(-c3cccc(-c4nc5ccccc5[nH]4)c3)c2)c1` were, in that order, 100%, 96% and 46%.
The like results for `O=C(c1ccc(-c2ccc(-c3nc4ccccc4[nH]3)s2)cc1)N1CCCCC1CN1CCC(O)C1` (stereo not given) were, in that order, 84%, 55% and 18%.
As to `COc1ccc(-c2ccc(NC(=O)c3cccc(C#N)c3)cc2)cc1CN1CCNCC1.O=C(O)C(F)(F)F`, the Inhibition came out at 100% with Plasmodium falciparum [1], 47% in the assay on Plasmodium falciparum [2] and 30% with HepG2.
Taken in the same sequence, the figures for `CCCCNC(=N)Nc1ccc(OCCCOc2ccc(NC(=N)NCCCC)cc2)cc1` were 96%, 97% and 15%.
The like results for `CCOC(=O)C1=C(C)NC(Cn2ccnc2)=C(C(=O)OCC)C1c1ccc(C(C)(C)C)cc1.Cl` (stereo not given) were, in that order, 100%, 33% and 8%.
The like results for `COc1ccc(-c2cc3ncnc(N4CCN(CCN5CCCC5)CC4)c3s2)cc1` were, in that order, 98%, 90% and 22%.
For the compound `O=C(/C=C/c1ccc(Cl)c(Cl)c1)NC1CCC(CN2CCC(c3nc4ccccc4s3)CC2)CC1` (stereo not given), the Inhibition with Plasmodium falciparum [1] is on record as 87%; in the assay on Plasmodium falciparum [2], 32%; in the assay on HepG2, 50%.
Taken in the same sequence, the figures for `Cc1cc(NC(=O)c2coc3cc(F)c(N4CC(C)N(C)C(C)C4)cc23)ccc1-n1ccnc1.Cl` (stereo not given) were 96%, 42% and 0%.
The like results for `Br.CCC(C)Oc1ccc(CCCON2C(N)=NC(N)=NC2(C)C)cc1` (stereo not given) were, in that order, 92%, 95% and 65%.
The like results for `CCN(CC)CCN(Cc1ccc(-c2ccc(C(F)(F)F)cc2)cc1)C(=O)Cn1c(CCc2ccccc2F)nc(=O)c2ccccc21.O=C(O)C(O)C(O)C(=O)O` were, in that order, 95%, 54% and 39%.
Regarding `CC(=NNC(S)=NC(C)(C)C)c1ccccn1`, the values for the Inhibition with Plasmodium falciparum [1], with Plasmodium falciparum [2] and in the assay with HepG2 were 99%, 100% and 63%, respectively.
Taken in the same sequence, the figures for `CC(=O)c1cccc2[nH]c(C(=O)NC3CCC(CCN4CCc5ccc(C#N)cc5C4)CC3)cc12.Cl` (stereo not given) were 96%, 0% and 12%.
The like results for `O=C(C=Cc1ccc(Cl)c(Cl)c1)NCCCCCN1CCC(CCCNC(=O)C2CC2c2ccccc2)CC1` (stereo not given) were, in that order, 95%, 12% and 45%.
`CCn1nc(C(=O)NC2CCOc3ccccc32)c2ccccc2c1=O` (stereo not given): the figures for the Inhibition in the assay with Plasmodium falciparum [1], with Plasmodium falciparum [2] and in the assay with HepG2 were 86%, 59% and 13%, respectively.
As for `O=C(/C=C/c1ccc(Cl)cc1Cl)N1CCC(CCN2CCC(c3c[nH]c4ccccc34)CC2)CC1`, the Inhibition in the assay on Plasmodium falciparum [1] amounted to 98%; with Plasmodium falciparum [2], 37%; in the assay with HepG2, 94%.
`O=C(NCc1ccc2c(c1)OCO2)c1nn(CCN2CCC(N3CCCC3)CC2)cc1-c1ccc(Cl)c(Cl)c1`: the Inhibition with Plasmodium falciparum [1] was determined as 94%; in the assay with Plasmodium falciparum [2], 17%; in the assay with HepG2, 21%.
The like results for `Cl.O=C(NC1CCC(CCN2CCc3ccc(-c4cnccn4)cc3CC2)CC1)c1cccc(-n2cccn2)c1` (stereo not given) were, in that order, 93%, 1% and 23%.
The like results for `CN(C)CCOc1ccc(NC(=O)NC(C)(C)c2nc(-c3ccc(Cl)c(O)c3)c(-c3ccncc3)[nH]2)cc1.Cl` were, in that order, 98%, 98% and 22%.
The like results for `COc1cc(Nc2ncnc3cc(OC)c(OC)cc23)cc([N+](=O)[O-])c1.Cl` were, in that order, 97%, 6% and 8%.
With `COc1ccc2c(N/N=C/c3cccc([N+](=O)[O-])c3)cc(C)nc2c1`, the figures for the Inhibition in the assay with Plasmodium falciparum [1], with Plasmodium falciparum [2] and in the assay with HepG2 were 100%, 97% and 18%, respectively.
The like results for `CN(CCC1CCN(C(=O)/C=C/c2ccc(Cl)c(Cl)c2)CC1)C1CCC(c2c[nH]c3ccccc23)CC1` (stereo not given) were, in that order, 87%, 9% and 57%.
Regarding `O=[N+]([O-])c1ccccc1C=NN=c1cc[nH]c2ccccc12`, the Inhibition is on record as 100% in the assay with Plasmodium falciparum [1], 98% with Plasmodium falciparum [2] and 3% with HepG2.
The like results for `Cc1[nH]cnc1CSCCN/C(=N\C#N)NCCCCCCCCN/C(=N/C#N)NCCSCc1nc[nH]c1C` were, in that order, 81%, 48% and 1%.
Regarding `COc1ccc(Cl)cc1NC(=O)Nc1ccc2c(c1)CCN(C1CCC1)CC2.Cl`, the results for the Inhibition with Plasmodium falciparum [1], in the assay with Plasmodium falciparum [2] and with HepG2 were 98%, 19% and 38%, respectively.
The like results for `COc1cc(-c2nc(-c3ccccc3)c(-c3ccccc3)[nH]2)ccc1OCCN(C)C` were, in that order, 100%, 100% and 0%.
Taken in the same sequence, the figures for `Cc1[nH]c(C)c(-c2ccc(-c3ccccc3F)nc2)c(=O)c1Br` were 97%, 97% and 2%.
Taken in the same sequence, the figures for `Cl.Oc1ccccc1Nc1nc(NCc2ccco2)c2ccccc2n1` were 99%, 71% and 0%.
